In PubChem BioAssay AID651636 (Sanford-Burnham Center for Chemical Genomics, 2012) one finds inhibition data, which are given here for 58 compounds.

SMILES strings stand for the structures. About 3,000 (0.83%) of roughly 360,000 compounds were called active. For the sample, actives were picked, then their nearest neighbours and some compounds at random. Unmarked numbers belong to inactive results. Cut-off read from the data, not from the text of the source: active = inhibition above about 38%; inactive = the rest.

Chain of G-protein coupled receptor 183 (Homo sapiens) (P32249 whole entry, looked up, the tested form may be a part): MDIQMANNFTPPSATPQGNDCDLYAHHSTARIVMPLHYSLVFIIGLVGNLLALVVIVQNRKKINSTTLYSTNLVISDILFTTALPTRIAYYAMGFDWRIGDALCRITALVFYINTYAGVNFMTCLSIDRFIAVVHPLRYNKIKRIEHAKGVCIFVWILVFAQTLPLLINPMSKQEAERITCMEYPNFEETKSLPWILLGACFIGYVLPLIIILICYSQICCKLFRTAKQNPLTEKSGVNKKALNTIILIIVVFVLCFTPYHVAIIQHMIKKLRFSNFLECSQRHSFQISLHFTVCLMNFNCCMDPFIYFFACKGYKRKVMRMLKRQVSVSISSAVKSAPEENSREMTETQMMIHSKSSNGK

This experiment has as its target G-protein coupled receptor 183 (Homo sapiens) (UniProt P32249). Nature of the experiment: blockers of oxysterol-driven EBI2 arrestin signaling – cell-based, luminescence, 7a,25-OHC stimulation, uHTS, primary screen (AID 651636).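 Note: enzyme fragment complementation signal reports receptor beta-arrestin coupling in cells; 0% = agonist plus DMSO wells and 100% = wells without agonist.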 As to conditions: EBI2 beta-arrestin recruitment, 7a,25-OHC stimulated, at 5 µM, stronger effect = higher value.
With `COc1cccc(NC(=O)Cn2cnc3sc(C)c(S(=O)(=O)N4CCN(C)CC4)c3c2=O)c1`, the inhibition is -9.02%. To `CCC(c1nnc(SCC(=O)NNC(=O)c2ccccc2)n1Cc1ccccc1)N(C)C` (stereo not drawn) belongs 72.7% (active). On to `CC(=O)NC(Cc1ccc(F)c(F)c1)C(=O)NC1CCN(C(=O)c2ccc(C)cc2)CC1` (stereo not drawn), for which the inhibition was 1.72%. As for `CCOc1ccccc1N1CCN(C(=O)c2ccc3[nH]c(C)c(C)c3c2)CC1`, the inhibition was 18.2%.

For `COc1ccc(-c2nc(N)ncc2-c2ccc(Cl)cc2)c(O)c1`, the inhibition was 88.2% (active). With `CS(=O)(=O)N1CCN(C(=O)CSc2ccccc2)CC1`, the inhibition is 4.92%. To `O=C(/C=C/c1cccc(C(F)(F)F)c1)N1CCN(c2ccccn2)CC1` belongs 55% (active); to `COC(=O)[C@]12CCCCC=C1N(Cc1ccc3c(c1)OCO3)C(=O)[C@H](CC(=O)N1CCOCC1)C2`, 6.39%; to `CCCc1cc(=O)[nH]c(SCC(=O)N2CCN(S(=O)(=O)c3ccc(C)cc3C)CC2)n1`, -2.8%. To `CC(=O)c1ccc(OCC(O)CN2CCN(S(=O)(=O)c3cccc(Br)c3)CC2)cc1` (stereo not drawn) belongs 40.3%; to `Cc1ccc(OCCNC(=O)CCNS(=O)(=O)c2ccc(Br)cc2)cc1`, 45.9% (active); to `CCCCOCCCNC(=O)C[C@@H]1C[C@@]2(C(=O)OC)CCCCC=C2N(CCC2=CCCCC2)C1=O`, 3.92%. In the case of `O=C(Nc1cccc(S(=O)(=O)NC2=NCCC2)c1)C1CCCCC1` it was -4.45%. Regarding `CCCNC(=O)N1CCN(C(=O)NCCC)CC1`, the inhibition is -0.62%. In the case of `O=C(CSc1ccccc1)Nc1cc(Cl)ccc1Oc1ccccc1` it was 63.2% (active); in that of `COc1ccc(S(=O)(=O)NCC(=O)NCc2cc(=O)n(C)c(=O)n2C)cc1F`, 2.08%; in that of `Nc1ccn(CC(=O)N2CCN(c3ccccn3)CC2)c(=O)n1`, -9.67%. In the case of `c1ccc(CCn2nnnc2CN2CCN(C3CCCC3)CC2)cc1` it was -2.13%; in that of `COc1ccc(NC(=O)CCNS(=O)(=O)c2ccc3c(c2)c(=O)n(C)c(=O)n3C)cc1OC`, -1.47%; in that of `CC(=O)c1nn(-c2ccc(C)cc2)cc1C(=O)c1cccc(Br)c1`, 46.1% (active). In the case of `C=CCNc1nc(N)c(C(=C(C#N)C#N)c2ccccc2)s1` it was -6.63%; in that of `CCOC(=O)/C(=N\Nc1ccccc1Cl)N(C)C1CCS(=O)(=O)C1` (stereo not drawn), 1.11%.

Turning to `Cc1cc(C)c(C#N)c(SCc2ccc3c(c2)OCO3)n1`, the inhibition was -1.67%. Regarding `COC(=O)[C@H](CC(C)C)NC(=O)N1CCCCC1C` (stereo partly drawn), the inhibition was -4.31%. In the case of `O=C1/C(=C\c2ccc(O)cc2)CCC1CNc1ccc(Cl)cc1` (stereo not drawn) it was 20.4%. In the case of `Oc1ccc2ccccc2c1N=Nc1nccs1` it was 58.9% (active). To `O=C(Nc1ccc2c(c1)CCC2)c1ccc(Br)s1` belongs -9.47%; to `COc1ccccc1N1CCN(C(=O)c2ccc(NC3=NC4CS(=O)(=O)CC4S3)cc2)CC1` (stereo not drawn), -5.44%.

For the compound `O=C(/C=C/c1cn(-c2ccccc2)nc1-c1ccc2c(c1)OCCO2)NCCCN1CCOCC1`, the inhibition was 3.63%.

`Cc1cccc(NC(=O)CN2CCCN(S(=O)(=O)c3ccc(Br)s3)CC2)c1`: the inhibition is 3.9%. In the case of `O=S(=O)(c1ccc(Sc2nnc3ccccn23)nc1)N1CCOCC1`, the inhibition is -9.4%. In the case of `CCOc1ccc(CCN2C(=S)N([C@@H](CC(C)C)CN3CCC[C@@H]3CN3C(=S)NC[C@@H]3Cc3ccc(O)cc3)C[C@@H]2Cc2ccc(O)cc2)cc1` it was 51.8% (active); in that of `Cc1ccc(NC(=O)C(C)Sc2nnc(C3CC3)n2C2CC2)cc1S(=O)(=O)N1CCOCC1` (stereo not drawn), 6.91%; in that of `O=C(C1CCN(S(=O)(=O)c2cnc[nH]2)CC1)N1CCN(Cc2ccc3c(c2)OCO3)CC1`, -0.0388%. In the case of `Cc1cc(C)c(C#N)c(SCc2[nH]nc3c2C(c2ccccc2)C(C#N)=C(N)O3)n1` (stereo not drawn), the inhibition was 63.3% (active).

With `Cc1noc(C)c1-c1ccc(C(=O)NCc2ccncc2)c2occc12`, the inhibition was -22.7%. To `CC(C)Cc1ccc(-c2cc3nc(NCc4cccc(Cl)c4)ccn3n2)cc1` belongs 47.4% (active); to `CC(Sc1nncn1C)C(=O)Nc1ccccc1-c1ccccc1` (stereo not drawn), -4.03%. In the case of `O=C(NCCN1CCOC1=O)C1CCC(=O)N(CCc2ccc(Cl)cc2)C1` (stereo not drawn) it was 5.95%; in that of `Cc1ccccc1C(=O)NCC(c1ccco1)N1CCc2ccccc21` (stereo not drawn), 6.76%. To `Cc1cs/c(=N\N=C\c2ccc(O)cc2)n1Cc1ccco1` belongs 50.6% (active); to `[O-][n+]1onc2c1CCc1[nH]c(-c3ccccc3)nc1-2`, 3.97%; to `CCn1c(N)c(Br)c(=O)[nH]c1=O`, -5.96%.

In the case of `O=S(=O)(NCCOc1cccc2cccnc12)c1ccc(F)cc1`, the inhibition is 0.785%. In the case of `CCc1ccc(Nc2ncc3c(n2)CC(c2ccco2)CC3=O)cc1` (stereo not drawn) it was 14.2%; in that of `CCN(C(=O)CSc1ncnc2sccc12)c1c(N)n(Cc2ccccc2)c(=O)[nH]c1=O`, -7.44%; in that of `FC(F)(F)Oc1ccccc1C(c1nnnn1C1CCCCC1)N1CCN(C/C=C/c2ccccc2)CC1` (stereo not drawn), 70.3% (active). In the case of `COc1ccc(N2CCN(Cc3ccc(Br)s3)CC2)cc1` it was -1.05%. For the compound `CC1Oc2ccccc2N(Cc2cccnc2)C1=O` (stereo not drawn), the inhibition is 2.36%. On to `O=C(O)C1=C(C(=O)O)C2CCC1C2`, for which the inhibition is 6.95%. In the case of `CN1CCN(c2cc(=O)n(-c3ccc(Cl)cc3)c(=O)[nH]2)CC1` it was -7.79%; in that of `C=CCOC(=O)C1=C[C@@H](c2ccccc2)C[C@@H](OCc2ccc(CO)cc2)O1`, 7.13%; in that of `Cc1cc(C)cc(N(CC(=O)NCCSCc2ccco2)S(C)(=O)=O)c1`, 3.14%. For the compound `CCS(=O)(=O)N1CCN(C(=O)c2cccs2)CC1`, the inhibition was -10.3%. In the case of `CC1(Cc2cccc(C#N)c2)C(=O)Nc2ccc(-c3cccc(C(F)(F)F)c3)cc21` (stereo not drawn) it was 17.2%; in that of `Cc1ccc2oc(=O)c3cnn(CC(=O)N4CCCCCC4)c3c2c1`, 57.7% (active). In the case of `COc1ccccc1CNC(=O)C1Cc2ccccc2C(=O)O1` (stereo not drawn) it was -4.46%. In the case of `COC(=O)C[C@@H]1C=C[C@@H](NC(=O)c2ccc3c(c2)OCO3)[C@@H](CO)O1`, the inhibition is 0.556%.
